Assay results from PubChem BioAssay (NCI).
The panel holds about 83,000 compounds, 20% with a hit somewhere; the sample as a whole holds those more often.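 Assay: single dose, 48 h. Readout: percent growth (0 = no net growth; negative = cell death). Active: <10.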 Unmarked numbers belong to inactive results. Activity calls are given as the source filed them.

How the values were obtained:
Assay in all cases: NCI-60 one-dose screen, 48 h (100 = growth as untreated, 0 = no growth, -100 = all killed)
Details in all cases: 10 µM unless noted
NCI-H23 lung = tested on: NCI-H23 lung
NCI-H226 lung = tested on: NCI-H226 lung
NCI-H322M lung = tested on: NCI-H322M lung
HOP-62 NSCLC = tested on: HOP-62 NSCLC
NCI-H460 lung = tested on: NCI-H460 lung
NCI-H522 lung = tested on: NCI-H522 lung
A549/ATCC NSCLC = tested on: A549/ATCC NSCLC
786-0 renal = tested on: 786-0 renal
COLO 205 colon = tested on: COLO 205 colon
DU-145 prostate = tested on: DU-145 prostate
K-562 leukemia = tested on: K-562 leukemia
MALME-3M melanoma = tested on: MALME-3M melanoma
MDA-MB-231 breast = tested on: MDA-MB-231 breast
RXF 393 renal = tested on: RXF 393 renal
SF-268 CNS = tested on: SF-268 CNS
SF-295 CNS = tested on: SF-295 CNS
SF-539 CNS = tested on: SF-539 CNS
UACC-257 melanoma = tested on: UACC-257 melanoma
M14 melanoma = tested on: M14 melanoma

Row | SMILES | growth (NCI-H23 lung) | growth (NCI-H226 lung) | growth (NCI-H322M lung) | growth (HOP-62 NSCLC) | growth (NCI-H460 lung) | growth (NCI-H522 lung) | growth (A549/ATCC NSCLC) | growth (786-0 renal) | growth (COLO 205 colon) | growth (DU-145 prostate) | growth (K-562 leukemia) | growth (MALME-3M melanoma) | growth (MDA-MB-231 breast) | growth (RXF 393 renal) | growth (SF-268 CNS) | growth (SF-295 CNS) | growth (SF-539 CNS) | growth (UACC-257 melanoma) | growth (M14 melanoma)
1 | Cc1ccc(-c2cc(C(=O)N=Nc3c(O)[nH]c4ccc(F)cc34)c3ccccc3n2)cc1 | 15.1% | 59% | 44.4% | 6.08% (active) | 1.25% (active) | 25.5% | 11.2% | 44% | 73.9% | 51.1% | 60.8% | 48.4% | 11% | 109% | 65.3% | 98.7% | -39.7% (active) | 69% | 79.6%
2 | CCOc1ccc(-c2cc(-c3cc(C(C)C)c(O)cc3C)nn2-c2ccc(S(N)(=O)=O)cc2)cc1 | 27.6% | 67.4% | 66.6% | 65.4% | 23.9% | 1.3% (active) | 32% | 37.1% | 131% | 34.6% | 12.4% | 65.8% | 37.5% | 38.9% | 44.1% | 35.6% | 11.9% | 46.8% | 49.3%
3 | COc1ccc(-n2c(NC(=O)N3CCN(C)CC3)c(C#N)c3ccccc32)cc1 | 33.8% | 11.4% | 90.2% | 30.5% | 30.7% | 61.1% | 45.3% | 44.2% | 65.5% | 41.2% | 58.6% | 38.5% | 29.6% | -9.29% (active) | 29.1% | 47.1% | 14.3% | 60.3% | 54.4%
4 | CCOC(=O)c1ccc(NC(=S)NC(=O)c2ccc(NC(=O)C(C)C)cc2OC)cc1 | 15.9% | 22.3% | 74.9% | 53.9% | 44.5% | 30.9% | 80.2% | 85.2% | 37.5% | 78.2% | 10.7% | 3.16% (active) | 47.2% | 74.2% | 68.1% | 36.8% | 79.6% | 42% | 34.1%
5 | COc1cc(C2C(C(=O)OCc3ccccc3)=C(C)Nc3nc4ccccc4n32)cc(OC)c1OC (centres undefined) | 45.8% | -37.3% (active) | 40.9% | 31.1% | 16% | -7% (active) | 34.9% | -66.1% (active) | 52.5% | 59.3% | 20.7% | -16.7% (active) | -26.7% (active) | -39.6% (active) | 15.1% | 3.38% (active) | -44.5% (active) | 30.2% | 27.1%
6 | O=C(CSc1nc2sc3c(c2c(=O)n1-c1ccc(Cl)cc1)CCCC3)NNC(=O)c1ccc(Br)cc1 | 55.6% | 45.2% | 52.7% | 17% | 76.9% | 64.4% | 82.6% | 98.5% | 120% | 97.4% | 55.5% | 69.2% | 25.6% | 76% | 84.9% | 84.1% | -29.5% (active) | 98.6% | 71.9%
7 | Cn1cc(-c2cc3nc(-c4cn(C)c5ncc(Br)cc45)cc(N)n3n2)c2cc(F)ccc21 | 15.2% | 10.9% | 35.3% | 15% | 20.9% | 2.15% (active) | 0.571% (active) | -5.13% (active) | 51.6% | 0.863% (active) | 21.9% | 8.23% (active) | -42.1% (active) | -39.8% (active) | 57.6% | -45.7% (active) | -26.5% (active) | 24.4% | 7.16% (active)
8 | Oc1ccc(Cl)c(Nc2nc(SCCN3CCOCC3)nc3c2cnn3CC(Cl)c2ccc(Br)cc2)c1 (centres undefined) | 31.8% | 38.5% | 92.8% | 32.7% | 10.1% | 22.2% | 12% | 43.3% | 106% | 35% | -22.9% (active) | 12.2% | -3.97% (active) | -14.2% (active) | 40.8% | 13% | 29.2% | 28.2% | 25%
9 | O=C(Nc1ccc(Cl)c(C(F)(F)F)c1)N1CCN(c2cc(-c3cn(-c4ccccc4)nc3-c3cccc(O)c3)ccn2)CC1 | -27.3% (active) | -16.2% (active) | 14.8% | 14.5% | 7.84% (active) | -17.3% (active) | 14.7% | 8.51% (active) | -2.61% (active) | 22.5% | 14.8% | -31.4% (active) | -48.6% (active) | -35.4% (active) | 2.35% (active) | -37.2% (active) | 7.9% (active) | -16.6% (active) | -19.3% (active)
10 | O=C1N/C(=N\c2nccs2)S/C1=C\c1ccc([N+](=O)[O-])cc1 | 32.7% | 6.47% (active) | 23.2% | 37.4% | 8.33% (active) | -1.75% (active) | 9.8% (active) | 19.7% | 23.2% | 39.9% | 13.3% | 28.4% | 10.8% | 8.41% (active) | 19.9% | 15% | 4.72% (active) | 8.51% (active) | 5.66% (active)
11 | Cc1ccc(C(=O)Nc2cc(-n3ccnc3)cc(C(F)(F)F)c2)cc1-n1cc(-c2cnc3cccnn23)nn1 | 82% | 89.9% | 113% | 107% | 97% | 102% | 101% | 103% | 42.2% | 111% | 9.87% (active) | -7.64% (active) | 31.5% | 94.8% | 120% | 107% | 84.7% | 47.8% | 25.4%
12 | O=c1c(-c2nc(-c3ccccc3)c(-c3ccccc3)[nH]2)coc2ccc(F)cc12 | 60.7% | 65.1% | 73.1% | 70.1% | 19% | 71.7% | 40% | 87.2% | 53% | 46.1% | 32.5% | 52% | 64% | 92.3% | 64% | 71.5% | 70.9% | 77.6% | 53.3%
13 | Cc1cn(-c2cc(NC(=O)c3ccc(C)c(-n4cc(-c5cnc6cccnn56)nn4)c3)cc(C(F)(F)F)c2)cn1 | 56.9% | 68.8% | 106% | 80.5% | 102% | 81.4% | 94.3% | 95.4% | 31% | 105% | 4.65% (active) | -12.3% (active) | 24.7% | 98.1% | 112% | 93.8% | 77.7% | 22.4% | 21.5%
14 | Cc1nn(-c2ccccc2)c2nc(C)n(CC(=O)N/N=C/c3cccc([N+](=O)[O-])c3)c(=O)c12 | 102% | 100% | 98.1% | 96.1% | 106% | 92.7% | 91.9% | 84% | 120% | 105% | 91% | 99% | 78.5% | 84.2% | 96.5% | 101% | 95.3% | 101% | 107%
15 | COc1ccc(/C=C/C(=O)c2ccc(OC)c(S(N)(=O)=O)c2)c(C(F)(F)F)c1 | -78.3% (active) | -40.9% (active) | -2.93% (active) | -5.21% (active) | 4.78% (active) | 9.43% (active) | 10.6% | -82% (active) | 4.9% (active) | 16.4% | 7% (active) | 17.8% | 5.46% (active) | 16.4% | 15.5% | 37.5% | -84.9% (active) | 62.3% | -48.5% (active)
16 | Cc1nn(-c2ccccc2)c2nc(C)n(C(=O)N/N=C/c3cccc([N+](=O)[O-])c3)c(=O)c12 | 77.7% | 105% | 91.7% | 98.6% | 93.7% | 47.4% | 83.7% | 108% | 117% | 99.9% | 62% | -10.2% (active) | 94.7% | 115% | 101% | 101% | 105% | 78.4% | 80.4%
